The values that follow come from PubChem BioAssay AID687014 (The Scripps Research Institute Molecular Screening Center, 2013).

Hit rate of the full screen: of about 370,000 compounds, about 6,800 (1.8%) were called active. The sample as a whole holds a higher share of actives than the screen did. Values without a mark were called inactive.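 The calls were made as follows: active = activation above a cutoff set at the mean of all screened compounds plus 3 SD (cut at about 10% in these data); inactive = the rest.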

The test system of the experiment is Nuclear hormone receptor DAF-12 (Heterodera glycines), GAL4 fusion. Put plainly: hgDAF-12 GAL4 fusion reporter activation – cell-based, luminescence, HEK293, UAS-luciferase, primary screen (AID 687014).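 Also: 0% = DMSO wells and 100% = sodium butyrate wells.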 The following applies: HEK293 GAL4-hgDAF12 UAS-luciferase reporter, agonist luminescence; at 6.8 µM; stronger effect = higher value; normalized to butyrate control. In general terms: Reporter assays use an easily measured gene product as a stand-in for the process of interest.
Regarding `O=C(CN1CCSCC1)N/N=C/c1ccc(Cl)cc1`, the activation was -0.9%.
As for `COc1ccc(Cn2cc(COC(=O)N(C)Cc3ccccc3)nn2)cc1`, the figure is 2.67%; as for `O=C(NCCCc1ccccc1)c1cc(COc2c(F)cccc2F)on1`, 4.73%; as for `CN(c1ccccc1)S(=O)(=O)c1ccc(C(=O)NCCc2ccccc2)cc1`, 4.14%.
On to `CC(=O)c1ccc(NC(=O)CSC(=S)N2CCCC2)cc1`, for which the activation is 7.4%.
The value for `O=C(CSc1nnc(-c2ccccn2)n1-c1ccc(Cl)cc1)Nc1ccccc1-c1ccccc1` was -5.11%; that for `CC(=O)c1ccc(OC(=O)N2CCOCC2)cc1` was 1.11%.
The value for `CN(C)S(=O)(=O)c1ccc2oc(SCC(=O)Nc3ccccc3F)nc2c1` was 15.5% (active).
The value for `O=C(NC1=CC(=O)c2ccccc2C1=O)c1ccccc1` was -6.53%; that for `Cc1cnc(NC(=O)c2ccc(Cl)nc2)s1` was 12.4% (active).
On to `Cc1nn2c3cc(N4CCOCC4)ccc3nc2c2ccccc12`, for which the activation is 11.4% (active).
For `Cc1ccc(NC(=S)NNC(=O)CSc2nnc(SCc3ccccc3Cl)s2)cc1`, the activation was 2.13%.
As for `O=C(CCc1ccccc1)Nc1ncc([N+](=O)[O-])s1`, the figure is 11.2% (active); as for `CC(=O)c1ccc(Nc2nc(C(N)c3ccccc3)cs2)cc1` (configuration not stated), 2.66%.
As to `O=C(CN(CC1CCCO1)C(=O)CNS(=O)(=O)c1ccc(F)cc1)NCc1ccco1` (configuration not stated), the activation is -0.11%.
The value for `Cc1nc(CNc2ncnc3ccc(-c4ccc5c(c4)OCO5)cc23)cs1` was 1.56%.
As for `Brc1ccccc1C1N=C(c2ccccc2)NO1` (configuration not stated), the figure is 20.2% (active).
As for `CC(=O)Oc1ccc2c(=O)oc(-c3ccc([N+](=O)[O-])cc3)nc2c1`, the figure is 0.03%; as for `Cc1ccccc1CS(=O)(=O)Cc1ccc(C(=O)Nc2ccc(Cl)cc2)o1`, -3.81%; as for `O=S1(=O)c2ccc(Br)cc2-n2nncc2CN1Cc1cccc(Cl)c1`, 6.32%.
For `Cc1ccc(-c2nc(-c3ccncc3)no2)c(C)c1`, the activation is 12.5% (active).
As for `CC1(C(=O)Nc2cccc(Oc3ccccc3)c2)CCN1Cc1ccccc1Cl` (configuration not stated), the figure is -0.38%; as for `Fc1cnc(N2CCOCC2)nc1NCc1ccccc1`, -0.76%; as for `CCCCCN1CCCCC(NC(=O)C(C)CCC)C1=O` (configuration not stated), 2.68%.
The value for `CC1CCCCC1NC(=O)Cn1c(=O)cnc2ccccc21` (configuration not stated) was -0.26%; that for `COC(=O)c1ccc(NC(=S)NN2CCOCC2)cc1` was 10.6% (active).
As to `Cc1ccc(-n2c(SCC(=O)Nc3cccc4ccccc34)nnc2-c2ccccn2)cc1`, the activation is -2.36%.
The value for `O=C(NCCCc1ccccc1)[C@H](Cc1ccccc1)NC1(C(=O)NCCc2c[nH]c3ccccc23)CCC1` was -3.84%; that for `O=C(NCCCn1ccnc1)c1cc(Br)c(Br)s1` was 1.27%.
The value for `COc1ccc(C=C(C#N)C#N)c(CSc2ccccn2)c1` was -4.02%; that for `CCOC(=O)[C@@]12CN(C(=O)OC(C)(C)C)CC=C1N(Cc1ccc(OC)cc1)C(=O)[C@H]2CC(=O)NCc1ccc(OC)c(OC)c1` was -0.18%.
As for `O=C(NCCOc1ccccc1)c1ccccc1`, the figure is 14.6% (active); as for `COc1ccc(CC(=O)NCc2nnc(SCC(=O)Nc3ncc(C)s3)n2C)cc1`, 3.07%.
With `Cc1ccc(-c2nnc(SC(C)C#N)n2N)cc1` (configuration not stated), the activation was -2.55%.
For the molecule `CC(=O)C1(C(=O)Nc2nccs2)CC(c2ccccc2C(F)(F)F)=NO1` (configuration not stated), the activation was 0.67%.
As for `COC(=O)C1=C(C)N(Cc2ccccc2C(F)(F)F)C(=NCc2ccc(OC)cc2)NC1c1cccc(C(F)(F)F)c1` (configuration not stated), the figure is -1.71%.
The value for `O=C(c1cnn(-c2ccc(Cl)cc2)c1)c1ccccc1O` was 18.6% (active); that for `COc1cc(OC)cc(-c2nc(=S)n3ccsc3n2)c1` was 2.26%; that for `Clc1cccc(Cc2c(-c3cccc(Cl)c3)nc3ccc(Cl)cn23)c1` was 6.04%.
As for `COCCNC(=O)Nc1ccc2nc(-c3ccco3)c(-c3ccco3)nc2c1`, the figure is -6.29%; as for `CCCCn1nnnc1C(c1cc2ccccc2o1)N(C)Cc1ccc(Cl)c(Cl)c1` (configuration not stated), 4.88%; as for `Cc1cc(Cl)ccc1OCc1nc(-c2ccncc2)no1`, 14% (active).
Consider `C/C(=C(\C#N)C(=O)NCCCN1CCOCC1)N(C)C`, for which the activation is -0.63%.
As for `NS(=O)(=O)c1ccc(CCNC(=O)CNC(=O)Cc2ccccc2)cc1`, the figure is 0.79%; as for `Cc1ccc(-n2c(SCC(=O)Nc3cccc4ccccc34)nnc2-c2ccco2)cc1`, -1.7%; as for `CCOC(=O)c1cc2c(nc1NC(=S)Nc1ccccc1)CC(C)(CC)OC2` (configuration not stated), -0.06%.
On to `COc1cccc(CNC(=O)[C@H]2CCCN2C(=O)[C@H]2CCCN2C(=O)C2CCCCC2)c1`, for which the activation was -1.24%.
As for `COc1ccccc1N1CCN(/N=C/c2ccc(O)cc2O)CC1`, the figure is 13% (active); as for `CC12CCC(C(=O)N3CCN(c4ncccn4)CC3)(c3nc4ccccc4nc31)C2(C)C` (configuration not stated), -2.77%.
As for `COc1ccc(C(=O)/C=C/c2ccc(-c3ccccc3)cc2)cc1CSCC(=O)O`, the figure is -3.73%; as for `Oc1ccc(/C=C/c2c(F)cccc2F)c2cccnc12`, -6.27%.
As for `O=C(Nc1ccc2nc3n(c(=O)c2c1)CCCC3)c1ccc(Cl)nc1`, the figure is 1.23%; as for `O=C(c1ccco1)N1CCN=C1SCc1cccc(Cl)c1`, -5.1%.
As to `N#CC1(Nc2ccc3c4c(cccc24)CC3)CCCCC1`, the activation was -2.54%.
As for `O=c1oc2ccccc2cc1-c1cn(-c2ccccc2)c(=S)[nH]1`, the activation is -16.8%.
The value for `CCOC(=O)C1=C(C)c2ccccc2OC1C(=O)OCC` (configuration not stated) was 12.1% (active); that for `O=Cc1cn(CCOc2ccc(F)cc2)c2ccccc12` was -2.45%.
As for `O=C(CNS(=O)(=O)c1ccccc1F)N1CCN(c2ccccn2)CC1`, the figure is 0.61%; as for `Cc1ccc(NC(=O)c2oc3ccccc3c2C)c([N+](=O)[O-])c1`, 0.32%; as for `COC(=O)[C@]1(Cc2ccccc2)NC=C(C(=O)c2ccccc2)[C@@H]1c1cccc(OC)c1`, 1.41%.
For the molecule `O=C1Nc2ccccc2C1=NN=Cc1ccco1`, the activation is 0.84%.
As for `CCOC(=O)c1c(Cc2ccc(Cl)cc2)c[nH]c1C`, the figure is 12.8% (active); as for `COc1ccc(C(=O)CSc2nnc(-c3cnccn3)n2-c2ccc(C)cc2)cc1`, -1.45%; as for `O=C(Oc1ccc([N+](=O)[O-])cc1)c1ccc2ccccc2n1`, 3.74%.
The value for `Cc1ccc(C2NC(C(=O)O)CS2)cc1` (configuration not stated) was -0.05%.
The value for `Cc1cc(C)c2nc(N3CCC(C(=O)NCCN4CCOCC4)CC3)sc2c1` was 1.84%; that for `CC1CCN(C(=O)COC(=O)c2cc(=O)[nH]c3ccccc23)CC1` was 12.3% (active); that for `CCNC(=S)NCC` was -0.86%.
As to `CCCNC(=O)CCc1c(C)nc2c(c(C)nn2-c2ccc(C)cc2)c1C`, the activation is -0.59%.
As for `N#Cc1ccccc1OC[C@@H](O)CN1CCC(C(O)(c2ccccc2)c2ccccc2)CC1`, the figure is -4.54%; as for `CCOC(=O)N1CCN(c2cc(C)c([N+](=O)[O-])cc2F)CC1`, 4.66%.
In the case of `COc1ccc(NC(=O)C2CCC(CNC(=O)[C@@H]3Cc4ccccc4CN3)CC2)cc1` (some centres not stated), the activation is -1.49%.
As for `Cc1nn(-c2ccc([N+](=O)[O-])cc2)c(N)c1-c1ccccc1`, the figure is 16.8% (active); as for `CCn1c(SCCC(C)C)nnc1-c1c[nH]c2ccccc12`, -2.13%; as for `COc1ccc(C2CC(c3ccccc3)=NN2C(=O)c2ccc(Cl)c([N+](=O)[O-])c2)cc1` (configuration not stated), -2.91%.
The value for `Cc1ccc(S(=O)(=O)N(C)c2ccc(OCC(=O)OCC(=O)N(CC#N)c3ccccc3)cc2)cc1` was -0.04%.
The value for `Cc1ccc(Cc2c(-c3ccc(C)cc3)nc3c4ccccc4ccn23)cc1` was 0.89%.
For the molecule `Cc1nc2c(C(=O)NCc3cccs3)cnn2c(C)c1Cc1ccc(F)cc1`, the activation is -1.35%.
The value for `CC1CCN(c2ccc(C(=O)O)cc2NS(=O)(=O)c2ccc(Br)s2)CC1` was -3.43%; that for `COc1cc(/C=C/C(=O)n2cnc3ccccc32)cc(OC)c1OC` was -6.48%.
As for `CCS(=O)(=O)N1Cc2ccccc2CC1C(=O)Nc1nc2ccc(F)cc2s1` (configuration not stated), the figure is 10.2%.
Turning to `O=C(CNC(=O)c1ccccc1)OC(C(=O)Nc1cc([N+](=O)[O-])ccc1F)c1ccccc1` (configuration not stated), the activation is 6.44%.
Take `COc1ccc(-c2cc3ncccc3cn2)cc1`: the activation was 14.3% (active).
As for `Cc1cc(NCCc2c[nH]c3ccccc23)ccc1Oc1cccnc1`, the figure is -6.96%; as for `Cc1cccc(-n2ncc(Cl)c(Cl)c2=O)c1`, -2.03%; as for `Oc1oc(-c2ccccc2Br)nc1/C=N/c1ccccn1`, 10.8% (active).
As for `CC1CN/C(=C\C(=O)c2ccc(Br)cc2)C(=O)N1` (configuration not stated), the activation is 10.5% (active).
The value for `O=S(=O)(c1ccc2c(c1)OCCCO2)N1CCN(S(=O)(=O)c2c(F)cccc2F)CC1` was 3.46%.
The value for `CCCCCCN1CCS(=O)(=O)N(Cc2ccc(C(F)(F)F)cc2)C(C(=O)OC)C1` (configuration not stated) was 1.39%; that for `O=C(CCc1ccccc1)Nc1nn[nH]n1` was 0.42%; that for `COc1ccnc(C(=O)N2CCC(Oc3cccnc3)CC2)c1` was -2.68%.
In the case of `Cc1ccc(S(=O)(=O)NCCC(=O)NCc2ccc(Cl)cc2)cc1C`, the activation is 1.13%.
